hgDAF12 agonist – hgDAF-12 agonism, primary luciferase screen; HEK293 GAL4-hgDAF12 UAS-luciferase reporter, agonist luminescence; normalized to butyrate control; activation, % at 6.8 µM; 1.8% of 370,000 active; AID 687014;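 active means activation above a cutoff set at the mean of all screened compounds plus 3 SD, cut at about 10% in these data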;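 further: 0% = DMSO wells and 100% = sodium butyrate wells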
hcDAF12 agonist – activates DAF-12 receptor from parasite H. contortus; HEK293 hcDAF-12 lit1-tk-luc reporter, luminescence; 0% DMSO, 100% Δ7-dafachronic acid; activation, % at 6.8 µM; 1.4% of 370,000 active;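 active means activation above the mean of all tested compounds plus 3 SD, cut at about 5.5% in these data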;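 further: 100% = response to 3 µM Δ7-dafachronic acid high control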
DAX1 StAR inh – DAX1 (NR0B1) inhibition, primary screen; inhibition, % at 6.8 µM; 1.1% of 370,000 active; AID 652010; HEK293T StAR-luciferase reporter, SF-1/DAX-1 repression relief;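 active means inhibition above the mean over all tested compounds plus 3 SD, cut at about 3.6% in these data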;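 further: 0% = DAX-1 cells with DMSO and 100% = cells lacking DAX-1 with DMSO; higher inhibition means more luminescence from relief of DAX-1 repression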
SMARCA2 activ – activators of SMARCA2 function | MG213 cells, MMTV-luciferase reporter, dexamethasone, overnight | activation, % at 9.1 µM | 1% of 370,000 active | AID 652017; in the data active means activation above about 7.8%;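 further: 0% = vehicle wells and 100% = reference activator wells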
ssDAF-12 act – activators of S. stercoralis DAF-12 nuclear receptor. HEK293 ssDAF-12/GRIP1 lit1-tk-luc reporter, luminescence; % of 3 µM dafachronic acid response. activation, % at 6.8 µM. 1% of 370,000 active;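 active means activation above the mean over all tested compounds plus 3 SD, cut at about 0.9% in these data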;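 further: 0% = DMSO-only wells and 100% = 3 µM delta7-dafachronic acid wells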
DAX1 inh confirm – confirmation of human DAX1 (NR0B1) inhibitors; shares compounds with DAX1 StAR inh; HEK293T StAR-promoter luciferase reporter, SF-1/DAX-1 repression; inhibition, % at 6.8 µM; 87% of 2,400 active; AID 652134;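 active means inhibition above the average of every tested compound plus 3 SD, cut at about 3.8% in these data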;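 further: 0% = DAX-1 cells with DMSO and 100% = no DAX-1 control cells with DMSO; active compounds raise luminescence by relieving repression of the StAR reporter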
Target sequence (P51843 whole entry, looked up): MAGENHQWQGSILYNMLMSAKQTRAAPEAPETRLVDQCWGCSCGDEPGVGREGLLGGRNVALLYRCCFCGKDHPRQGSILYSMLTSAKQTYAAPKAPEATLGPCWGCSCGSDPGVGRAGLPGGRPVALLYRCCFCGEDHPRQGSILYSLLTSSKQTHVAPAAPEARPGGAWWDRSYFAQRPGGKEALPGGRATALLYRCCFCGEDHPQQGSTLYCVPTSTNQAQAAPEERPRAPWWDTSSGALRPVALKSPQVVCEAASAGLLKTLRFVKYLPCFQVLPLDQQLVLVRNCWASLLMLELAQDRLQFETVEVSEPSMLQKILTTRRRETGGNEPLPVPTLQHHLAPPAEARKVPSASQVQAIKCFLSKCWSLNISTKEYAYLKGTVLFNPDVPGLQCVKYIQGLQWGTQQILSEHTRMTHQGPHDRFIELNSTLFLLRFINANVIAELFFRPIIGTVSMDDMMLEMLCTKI
SF1 AF2mut Luc – nonselective inhibitor or artifact in SF-1 mutant DAX1 counter-screen; shares compounds with DAX1 StAR inh; inhibition, % at 6.8 µM; 78% of 2,400 active; HEK293 StAR-luciferase, SF-1 AF2 mutant, luminescence;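 active means inhibition above the mean of all tested compounds plus 3 SD, cut at about 3% in these data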;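 further: 0% = DAX-1 transfected cells with DMSO and 100% = cells without DAX-1 with DMSO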
SMARCA2 act conf – SMARCA2 activation, confirmation screen; shares compounds with SMARCA2 activ; MG213 cells, MMTV-luciferase with dexamethasone, luminescence, overnight; MG213 cells expressing E1A, Rb sequestered; DMSO wells 0%, reference activator 100%; activation, % at 9.1 µM; 30% of 3,500 active; AID 652260;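 active means activation above its plate's cutoff, the mean activation of tested wells plus 3 SD, cut at about 7.9% in these data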
GAL4-VP16 Luc – counter-screen for SMARCA2 activators: GAL4-VP16 luciferase reporter activation | activation, % at 9.1 µM | AID 686939 | HEK293 GAL4-VP16 pG5luc reporter, luciferase luminescence; scaled: DMSO wells 0%, SAHA wells 100% | shares compounds with SMARCA2 activ | 41% of 3,500 active;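 active means activation above the solvent-only control well mean plus 3 SD, averaged across control plates, cut at about 5.2% in these data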
LXR ag – activates human LXR-beta, counter-screen for hcDAF-12 agonists; shares compounds with hcDAF12 agonist; HEK293 Gal4-LXR tk-luc reporter, luminescence, 24 h; normalized: DMSO 0%, positive control 100%; activation, % at 6.8 µM; 3,400 tested, under 10 active;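 active means mean percent activation of the reporter above a cutoff set as the average over tested compounds plus their standard deviation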
hcDAF12 ag – hcDAF-12 agonism, confirmation assay | shares compounds with hcDAF12 agonist | HEK293 hcDAF-12 lit1-tk-luc reporter, luminescence; % of Δ7-dafachronic acid response | activation, % at 6.8 µM | 61% of 3,400 active | AID 743032;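 active means mean activation across triplicate tests above the threshold derived from the earlier primary screen, cut at about 5.5% in these data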;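 further: 0% = DMSO only wells and 100% = 3 µM Δ7-dafachronic acid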
Numbers without * were called inactive; / = no result given. A selection: hits, their analogues and other compounds. The true share with any hit is near 4.2%.

SMILES	hgDAF12 agonist	hcDAF12 agonist	DAX1 StAR inh	SMARCA2 activ	ssDAF-12 act	DAX1 inh confirm	SF1 AF2mut Luc	LXR ag	hcDAF12 ag	others
O=C(Nc1ccc2c(c1)OCCO2)Nc1ccc2c(c1)OCO2	22*	9.2*	5.4*	5	3.1*	14*	6.7*	2	9.1*
COc1ccc(CCNc2nc3ccccc3n3nnnc23)cc1OC	7	7.7*	-1	18*	0	/	/	0	2	SMARCA2 act conf=4;GAL4-VP16 Luc=2
Cn1c(/C=C/c2ccccc2)nc2ccccc21	11*	9.0*	4.6*	8.9*	0	6.6*	2	1	14*	SMARCA2 act conf=5;GAL4-VP16 Luc=7.8*
O=C(/C=C/Nc1ccc(F)cc1F)c1cccs1	21*	12*	6.1*	7	2.4*	8.3*	2	1	15*
CCCCNC(=O)C1CCCN1C(=O)Nc1cc(Cl)cc(Cl)c1 (stereo unspecified)	0	-2	1	-7	1	/	/	/	/
Fc1ccc(F)c(Cn2ccc3ccc(-c4ccc5ccn(Cc6cc(F)ccc6F)c5c4)cc32)c1	-1	0	-1	-2	0	/	/	/	/
COc1ccc(-n2ncc3c(NCC(C)C)ncnc32)cc1	11*	9.8*	5.0*	5	1	13*	4.1*	2	5.7*
O=C(NCCc1ccccc1)c1ccccc1NC(=O)C1CC=CCC1C(=O)O (stereo unspecified)	11*	11*	4.7*	4	1.2*	7.6*	7.5*	0	7.2*
COc1ccc(-c2cc(=O)c3ccccc3s2)cc1	22*	16*	6.9*	8.8*	0.9*	17*	11*	2	10*	SMARCA2 act conf=4;GAL4-VP16 Luc=9.7*
COC(=O)C(Cc1c[nH]c2ccccc12)NC(=O)c1cncc(Br)c1 (stereo unspecified)	1	5	0	0	0	/	/	/	/
O=C(/C=C/Nc1ccc(Br)cc1F)c1ccco1	23*	14*	6.0*	2	1.5*	7.7*	0	1	9.9*
CC(C)c1cc(C(=O)Nc2ccc3c(c2)OCO3)no1	8	12*	6.4*	8.0*	2.0*	16*	7.1*	1	7.9*	SMARCA2 act conf=3;GAL4-VP16 Luc=9.1*
CCC(=O)N1CCC1(C)C(=O)Nc1cc(-c2ccccc2)nn1C (stereo unspecified)	11*	-1	3	10*	-1	/	/	/	/	SMARCA2 act conf=1;GAL4-VP16 Luc=7.4*
N#Cc1cccc(NCC(=O)Nc2ccc3c(c2)OCCO3)c1	13*	7.8*	5.2*	9.8*	1.4*	11*	4.1*	2	7.6*	SMARCA2 act conf=8;GAL4-VP16 Luc=3
NC(=O)c1c(NC(=O)Cn2nc(C(=O)O)c3ccccc3c2=O)sc2c1CCC2	6	0	0	0	-2	/	/	/	/
COC(=O)C(Cc1c[nH]c2ccccc12)NC(=O)c1ccc2nc[nH]c2c1 (stereo unspecified)	14*	8.3*	8.7*	2	2.1*	13*	6.0*	1	6.9*
COC(=O)CCN(Cc1cccc(OC)c1OC)S(=O)(=O)c1ccccc1Br	1	-2	-2	1	-1	/	/	/	/
Cc1ccc(NC(=O)Nc2ccc3c(c2)OCO3)cc1F	11*	8.0*	7.5*	3	0	12*	9.6*	1	4
O=C1C(C=NCCCn2ccnc2)=C(O)c2ccccc21	2	4	0	-3	-1	/	/	/	/
CC(=O)N1c2ccccc2C(=O)NCC1C(=O)NC(C)(C)C (stereo unspecified)	1	-1	1	-1	-1	/	/	/	/
C[C@H]1CNC(=O)c2c(C(=O)N3CCN(c4ccccc4)CC3)ncn21	1	1	0	-2	-1	/	/	/	/
Cc1cc2nc(-c3ccccc3)c(Cc3ccccc3)n2c(C)c1Br	8	3	0	0	0	/	/	/	/
O=C(O)c1cccc(N/N=C/c2cccs2)c1	17*	13*	7.2*	12*	1.5*	14*	6.3*	2	17*	SMARCA2 act conf=5;GAL4-VP16 Luc=14*
Cc1nc2cc(NC(=O)N3c4ccccc4CC3C)ccc2n1C (stereo unspecified)	10	6.9*	6.0*	5	1.3*	18*	7.7*	2	8.2*
O=C1NN(c2ccccc2)C(=O)/C1=C/c1coc2ccccc2c1=O	13*	17*	4.8*	7	1.7*	3	1	0	5
SMILES	hgDAF12 agonist	hcDAF12 agonist	DAX1 StAR inh	SMARCA2 activ	ssDAF-12 act	DAX1 inh confirm	SF1 AF2mut Luc	LXR ag	hcDAF12 ag	others
COc1ccccc1NC(CC(=O)c1ccccc1)C(=O)OCC(=O)c1ccc(Br)cc1 (stereo unspecified)	23*	20*	7.8*	1	2.1*	8.9*	-1	2	21*
CS(=O)(=O)N1CCN(c2ccc(NC(=O)c3ccc(-c4ccc(Cl)cc4)o3)cc2)CC1	0	-1	0	-2	-1	/	/	/	/
Cn1cccc1C(=O)OCc1csc(-c2ccccc2)n1	16*	16*	5.3*	5	3.1*	14*	8.0*	2	17*
CN(C)c1ccc(/C=C/c2nc3ccccc3s2)cc1	-10	-4	-2	-8	-3	/	/	/	/
C(=Cc1c[nH]c2ccccc12)c1ccc2ccccc2n1	18*	20*	8.1*	1	5.2*	8.0*	1	2	12*
COc1cc2c(cc1OC)-c1cc(Nc3ccc(F)cc3)nc(=O)n1CC2	-2	-3	0	1	-2	/	/	/	/
Cc1cc(=O)oc2cc(NC(=O)c3cc(F)ccc3F)ccc12	3	0	2	1	-1	/	/	/	/
COc1ccc2cc(-c3cc(C(=O)O)c4ccccc4n3)ccc2c1	13*	8.8*	5.2*	3	3.0*	11*	3.2*	2	5

Source: PubChem (The Scripps Research Institute Molecular Screening Center)
